Results filed as inconclusive are left out. The source made the active and inactive calls. How the source made its calls: active means hit-call score of the fitted dose curve at least 0.9, where 1 is the maximum; inconclusive means response in the unintended direction; inactive means score below 0.9.

In the test the test system is rainbow trout Retinoid X Receptor beta (RXRb). Put plainly: ATG_rtRXRb_EcoTox2: Attagene TRANS-FACTORIAL EcoTox-2 HepG2 Assay for rainbow trout Retinoid X Receptor beta (RXRb). As to the method: ATG_EcoTox2 is a cell-based, multiplexed assay created by modifying the existing Attagene TRANS-FACTORIAL system to include a panel of nuclear receptors from some or all the following species: human (Homo sapiens), african clawed frog (Xenopus laevis), rainbow trout (Oncorhynchus mykiss), japanese medaka (Oryzias latipes), and zebrafish (Danio rerio). The ECOTOX2-FACTORIAL format uses HepG2, a human liver cell line, with measurements taken at 24 hours after chemical dosing in a 24-well plate. ATG_rtRXRb_EcoTox2 is one of 29 assay components calculated in the ATG_EcoTox2 assay. It is designed to make measurements of mRNA induction, a form of inducible reporter, as detected with fluorescence intensity signals by Reverse transcription polymerase chain reaction (RT-PCR) and Capillary electrophoresis technology.The assay endpoint ATG_rtRXRb_EcoTox2 was analyzed in the positive analysis fitting direction relative to DMSO as the negative control and baseline of activity. Using a type of inducible reporter, measures of mRNA for gain-of-signal activity can be used to understand the reporter gene at the transcription factor-level as they relate to the gene RXRb. Furthermore, this assay endpoint can be referred to as a primary readout, because this assay has produced multiple assay endpoints where this one serves a reporter gene function. […]
For the molecule `[Cl][Sn]([c]1ccccc1)([c]1ccccc1)[c]1ccccc1`, the AC50 is 119 nM (active).

The values are drawn from PubChem BioAssay AID2284355 (EPA ToxCast).
